A structure can be active in one record and inactive in another. Calls of active or inactive are those of the source. Rule for the calls: active = hit-call score of the fitted dose curve at least 0.9, where 1 is the maximum; inactive = score below 0.9.

The values below come from PubChem BioAssay (EPA / NIEHS).

The assay can be described thus: ATG_AP_2_CIS: Attagene CIS-FACTORIAL HepG2 Assay for human Activator Protein 2 (AP-2) (AID 2282932). The conditions noted are these: HepG2 AP-2 cis-reporter, Attagene transcription factor profiling; actives raise or lower the signal. As to the method: ATG_CIS is a cell-based, multiplexed-readout assay that uses HepG2, a human liver cell line, with measurements taken at 24 hours after chemical dosing in a 24-well plate.ATG_AP_2_CIS is one of 52 assay component(s) measured or calculated from the ATG_CIS assay. It is designed to make measurements of mRNA induction, a form of inducible reporter, as detected with fluorescence intensity signals by Reverse transcription polymerase chain reaction (RT-PCR) and Capillary electrophoresis technology.Data from the assay component ATG_AP_2_CIS was analyzed into 1 assay endpoint. This assay endpoint, ATG_AP_2_CIS, was analyzed with bidirectional fitting relative to DMSO as the negative control and baseline of activity. Using a type of inducible reporter, measures of mRNA for gain or loss-of-signal activity can be used to understand the reporter gene at the transcription factor-level as they relate to the gene TFAP2A and TFAP2B and TFAP2D. Furthermore, this assay endpoint can be referred to as a primary readout, because this assay has produced multiple assay endpoints where this one serves a reporter gene function. To generalize the intended target to other relatable targets, this assay endpoint is annotated to the dna binding intended target family, where the subfamily is basic helix-turn-helix leucine zipper.
Human liver HepG2 cells are transiently transfected with multiple reporter transcription units (MRTUs) in 6-well plates using FuGene 6 reagent (Roche; 3 ml FuGene/1 mg DNA). The MRTU constructs are regulated by a cis-regulating element (promoter). […] A major difference between the CIS and TRANS system is that in CIS activities of endogenous TFs are measured, whereas the TRANS assay evaluates changes in activities of exogenous, chimeric NR-Gal4 proteins. […] At the end of 24 hour incubation, total RNA was isolated using TriZol reagent (Invitrogen). The isolated RNA is then reverse-transcribed using oligo(dT) primer and Mo-MLV reverse transcriptase (Invitrogen) with DNAse I (Ambion) treatment for 30 min. The one-tenth of the produced cDNA was amplified by PCR using Taq DNA polymerase (Invitrogen) and two reporter sequence-specific primers. The PCR products were fluorescently labeled by primer extension with 6-arboxyfluorescein (6-FAM) 5'-labeled reporter sequence-specific primer (2 min at 95 C, 20 s at 68 C and 10 min at 72 C) and these products were digested with 5U of HpaI (New England Biolabs) for 2h at 37 C. The fragments were purified using Qiaquick PCR columns (Qiagen), analyzed on an ABI 3130xL genetic analyzer (Applied Biosystems) with peak positions identified by using a set of X-rhodamine (ROX)-labeled MapMarker1000 molecular weight standards (BioVentures). The raw capillary electrophoresis data was processed using Attagraph software (Attagene).
For the compound `C=CC(=O)OCC(F)(F)C(F)(F)C(F)(F)C(F)(F)COC(=O)C=C`, the compound was called inactive. Turning to `O=C(O)C(F)(F)C(F)(F)C(F)(F)C(F)(F)C(F)(F)C(F)(F)C(F)(F)C(F)(F)Cl`, the AC50 is 83.2 µM (active) and the result was inactive. For `C=C(C)C(=O)OCCC(F)(F)C(F)(F)C(F)(F)C(F)(F)C(F)(C(F)(F)F)C(F)(F)F`, the result was inactive. Consider `OCCCC(F)(F)C(F)(F)C(F)(F)C(F)(F)C(F)(F)C(F)(F)C(F)(F)F`, for which the AC50 was 75.5 µM (active) and the compound was classed as inactive. In the case of `C1COCCN1`, the compound was classed as inactive. The same measure, in the same setting: the entry for `Cc1cccc(N(C)C)c1` is “inactive”; for `FC(F)(F)C(F)(F)C(F)(F)C(F)(F)C(F)(F)C(F)(F)C(F)(F)Br` it is “inactive”; for `OCC(F)(F)C(F)(F)C(F)(F)C(F)(F)C(F)(F)C(F)F` it is “inactive”. Still for that read-out and setting: then `OCC(F)(F)C(F)(F)C(F)(F)F`, with “inactive”.

For `O=C(O)C(F)(OC(F)(F)C(F)(OC(F)(F)C(F)(OC(F)(F)C(F)(F)C(F)(F)F)C(F)(F)F)C(F)(F)F)C(F)(F)F` (stereo not given), the call was inactive. On the same count and under the same terms, the entry for `CCN(Cc1cccc(S(=O)(=O)O)c1)c1ccc(C(=C2C=CC(=[N+](CC)Cc3cccc(S(=O)(=O)O)c3)C=C2)c2ccc(O)cc2S(=O)(=O)[O-])cc1` is “inactive”; for `O=C(O)C(F)(F)C(F)(F)C(F)(F)C(F)(F)C(F)(F)C(F)(F)C(F)(F)C(F)(F)C(F)(F)C(F)(F)C(F)(F)C(F)(F)F` it is “inactive”. As for `CCCCCCCCCCCCCCCC[N+](C)(C)Cc1ccccc1`, the AC50 is 51.9 µM (active). As to `OC[C@@H](O)[C@@H](O)[C@H](O)[C@@H](O)CO`, the result was inactive. With `COC(OC(C)=O)c1ccccc1` (stereo not given), the result was inactive. Still for that read-out and setting: the entry for `NC(=O)C(F)(F)C(F)(F)C(F)(F)C(F)(F)F` is “inactive”; for `O=C(O)C(F)(OC(F)(F)C(F)(OC(F)(F)C(F)(F)C(F)(F)F)C(F)(F)F)C(F)(F)F` (stereo not given) it is “inactive”; for `FC(F)(F)C(F)(F)C(F)(F)C(F)(F)C(F)(F)CCI` it is “inactive”. Same read-out and setting: then `CCCCOCCOCCOC(=O)CCCCC(=O)OCCOCCOCCCC`, with “inactive”; and `N=C(N)C(F)(F)C(F)(F)C(F)(F)C(F)(F)C(F)(F)C(F)(F)C(F)(F)F`, with “inactive”; and `FC(F)(I)C(F)(F)C(F)(F)C(F)(F)I`, with “inactive”. Same read-out and setting: the entry for `CCCCCCOC(=O)c1ccccc1O` is “inactive”; for `CC(CCl)OP(=O)(OC(C)CCl)OC(C)CCl` (stereo not given) it is “inactive”. On to `Oc1ccc(Nc2ccccc2)cc1`, for which the compound was classed as inactive.

For the compound `O=C(O)C(F)(F)C(F)(F)C(F)(F)C(F)(F)C(F)(F)C(F)(F)C(F)(F)C(F)(F)C(F)(F)C(F)(F)C(F)(F)C(F)(F)C(F)(F)F`, the result was inactive. Same read-out and setting: then `O=C(CC(=O)C(F)(F)C(F)(F)F)C(F)(F)F`, with “inactive”; and `Cc1ccc(S(=O)(=O)NCl)cc1`, with “inactive”; and `CCCCOc1ccc(N)cc1`, with “inactive”.

As for `CC(C)(C)C(=O)CC(=O)C(F)(F)C(F)(F)C(F)(F)F`, the outcome was inactive. The same measure, in the same setting: then `c1ccc(B(c2ccccc2)c2ccccc2)cc1`, with “inactive”; and `FC(F)(F)C(F)(F)C(F)(F)C(F)(F)C(F)(F)C(F)(F)C(F)(F)C(F)(F)CCS`, with “inactive”.

For the compound `CCCCCCCCC(F)(F)C(F)(F)C(F)(F)C(F)(F)C(F)(F)C(F)(F)F`, the result was inactive.

For the compound `O=C(C=Cc1ccccc1)OCC=Cc1ccccc1`, the compound was classed as inactive. Still for that read-out and setting: then `CCCCCCC(C)OC(=O)CCCCC(=O)OC(C)CCCCCC` (stereo not given), with “inactive”; and `O=P(O)(O)OCCC(F)(F)C(F)(F)C(F)(F)C(F)(F)C(F)(F)C(F)(F)F`, with “inactive”; and `CCO[Si](CCC(F)(F)C(F)(F)C(F)(F)C(F)(F)C(F)(F)C(F)(F)F)(OCC)OCC`, with “inactive”. Still for that read-out and setting: then `Nc1cc(Cl)c(N)c(Cl)c1`, with “inactive”; and `CC/C=C\CCOC(C)=O`, with “inactive”.

As a reminder, the AC50 is the concentration at which the activity in the assay is half-maximal.
